# From PubChem BioAssay
# 14-3-3 Bad PPI – disrupts binding of bovine 14-3-3 zeta to phospho-Bad peptide; P63103; TR-FRET 14-3-3zeta/Dy647-pBad peptide displacement, 1 h; inhibition, % at 21.7 µM; 220,000 compounds, 0.71% hits; AID 781;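 active means inhibition above about 70%, limit read from the data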;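 further: 0% = full 14-3-3 plus peptide FRET controls and 100% = background without 14-3-3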
# Bim-Mcl-1 – human Bim-Mcl-1 interaction inhibition | inhibition, % at 10 µM | AID 1009 | Q07820 | 190,000 compounds, 0.1% hits | Bead-based flow cytometry, Bim peptide-Mcl-1 binding; in the data active means inhibition above about 40%;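 further: 0% = no compound tracer wells and 100% = peptide blocker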
# Target sequence (Q07820 whole entry, looked up): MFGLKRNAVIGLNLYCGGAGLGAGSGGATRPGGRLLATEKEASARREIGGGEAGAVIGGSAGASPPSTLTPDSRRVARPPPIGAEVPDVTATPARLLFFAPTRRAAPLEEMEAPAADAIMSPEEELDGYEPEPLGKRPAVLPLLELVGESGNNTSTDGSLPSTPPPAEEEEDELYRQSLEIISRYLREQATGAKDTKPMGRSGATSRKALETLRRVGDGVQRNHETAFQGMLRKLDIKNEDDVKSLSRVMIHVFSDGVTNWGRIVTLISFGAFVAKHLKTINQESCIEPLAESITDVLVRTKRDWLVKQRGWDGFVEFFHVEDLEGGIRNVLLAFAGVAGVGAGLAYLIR
# Mcl1 Bid PPI – disrupts binding of human Mcl-1 to Bid peptide | Q07820 | 220,000 compounds, 0.97% hits | TR-FRET Mcl-1/Bid-Dy647 peptide binding, 1536-well | AID 1021 | inhibition, % at 21.7 µM;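 active means compounds that cut the binding signal by more than half at the single screening dose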;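 further: His-tagged Mcl-1 with europium anti-His antibody binding Bid BH3 peptide; 0% = Mcl-1 plus peptide wells and 100% = peptide-only wells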
# Mcl1-Noxa inh – Mcl-1/Noxa interaction inhibition | inhibition, % at 21.7 µM | AID 1022 | 220,000 compounds, 1.5% hits | TR-FRET Mcl-1/Noxa peptide binding, 2 h | Q07820;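 active means compounds that cut the protein-peptide binding signal by more than 50% relative to plate controls in a single-dose test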;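 further: His-tagged Mcl-1 with rhodamine Noxa BH3 peptide and terbium anti-His antibody; 0% = Mcl-1 plus Noxa peptide wells and 100% = peptide-only wells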
# MCL1 BIM primary – inhibitors of human MCL1 binding to BIM-BH3 peptide. inhibition, % at 10.9 µM. AID 2057. GST-MCL1 / FITC-Bim-BH3 fluorescence polarization. 320,000 compounds, 0.68% hits;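 active means inhibition above the mean inhibition of all tested compounds plus 3 SD, set per campaign, cut at about 40% in these data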;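 further: 0% = DMSO wells and 100% = unlabeled Bim-BH3 peptide control; higher means more loss of mP so more displacement of Bim peptide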
# Starred values were filed as active, the others as inactive; . = no result shown; [ ] = dose if it differs, or a comment. Rows were chosen to be rich in hits. Some 2.5% of all compounds tested hit in one or more screens of this group.
SMILES,14-3-3 Bad PPI,Bim-Mcl-1,Mcl1 Bid PPI,Mcl1-Noxa inh,MCL1 BIM primary
CCOc1ccc(S(=O)(=O)N(CC(=O)N/N=C/c2ccc(-c3ccc([N+](=O)[O-])cc3)o2)c2ccccc2)cc1,56.5,6.0,33.0,65.1*,7.6
COC(=O)C1=C(C)N(Cc2ccco2)C(=O)N[C@H]1c1ccccc1,-1.0,0.0,-14.2,-3.9,2.1
CCCN1Cc2cccc(C(N)=O)c2C1=O,-3.8,1.0,-21.1,5.6,-10.3
O=C(CNC(=O)c1ccncc1)N/N=C/c1ccccn1,10.2,-3.0,-10.0,11.0,16.7
CCCCN(CC)CCNC(=O)c1cc2c(C)nc3ccccc3c2o1,9.9,0.0,-11.3,70.8*,8.6
CCOC(=O)C1=C(O)C(=O)N(c2ccc(S(N)(=O)=O)cc2)C1c1ccc(OC)cc1OC (stereo not given),-4.7,0.0,-46.0,5.0,-2.9
Cc1ccc(Cl)c2c1=NC(=O)C=2c1[nH]c(=S)[nH]c1O,-16.4,1.0,-100.4,53.0*,6.4
O=C(COC(=O)c1cc(-c2ccco2)nc2ccccc12)NCc1ccc2c(c1)OCO2,9.2,1.0,22.4,75.9*,16.4
N#CC1=C(N)C(C#N)(C#N)C(c2cccnc2)C2CN(C(=O)OCc3ccccc3)CC=C12 (stereo not given),-2.1,-1.0,-21.4,-2.1,18.3
CCC1(C)Cc2c(C#N)c(N)sc(=S)c2CO1 (stereo not given),39.9,0.0,-10.8,26.6,23.1
Cc1ccc2nc(CSc3nnc(Nc4ccccc4F)s3)cc(=O)n2c1,-0.1,-2.0,-8.1,35.4,14.9
Cn1c(N)nc2nc(CCc3ccccc3)c(=O)[nH]c2c1=O,.,.,.,.,40.9*
COc1cc(/C=N\NC(=O)c2ccc(-c3ccccc3)cc2)cc(Br)c1O,.,.,.,.,-3.5
COc1cc(/C=C2\SC(=S)N(CC(=O)Nc3ccc(O)cc3)C2=O)cc(OC)c1OC,57.0,0.0,-16.9,77.3*,.
O=C(c1cnccn1)N1CCc2ccccc2C1,93.3*,-2.0,-13.9,6.7,2.3
Cc1ccc2nc(Cl)c(/C=C/C(=O)c3ccco3)cc2c1,9.1,.,26.3,2.7,2.2
O=C(Nc1ccc(F)cc1)N1CCn2c(nc3ccccc32)C1,-8.7,0.0,-9.9,18.1,3.9
C[N+]1(CCC(=O)c2ccccc2)CCCCC1,-0.4,-3.0,56.3*,-11.8,-18.3
CCOC(=O)CSc1n[nH]c(-c2cccnc2)n1,-1.9,0.0,-6.0,52.6*,-2.7
Cc1cc(C)c(S(=O)(=O)/N=C2\C=C(NS(=O)(=O)c3ccccc3)C(=O)c3ccccc32)c(C)c1,.,.,.,.,12.2
Cc1ccc(OCCCCn2cnc3ccccc32)c(C)c1,66.7,1.0,54.4*,27.9,0.0
CN(C)c1ccc(-c2nnc(-c3ccc(S(=O)(=O)C(F)F)cc3)o2)cc1,14.6,1.0,72.7*,27.4,12.2
O=S(=O)(Nc1ccc(N=Nc2ccc(O)c3ccccc23)cc1)c1ccccc1,-13.0,1.0,-29.2,58.8*,2.7
Cc1cc(C)c(S(=O)(=O)/N=C2/C=C(SCC(=O)O)C(=O)c3ccccc32)cc1C,70.3*,2.0,28.5,86.6*,.
CCOC(=O)CN1C(=O)S/C(=C/c2ccc(OC)c([N+](=O)[O-])c2)C1=O,-9.2,18.0,-5.2,13.0,3.4
SMILES,14-3-3 Bad PPI,Bim-Mcl-1,Mcl1 Bid PPI,Mcl1-Noxa inh,MCL1 BIM primary
Cc1ncsc1CCOC(=O)c1cccnc1,70.0,0.0,54.2*,23.7,-1.6
O=C(c1ccc2c(c1)[nH]c(=S)n1c3ccccc3nc21)N1CCN(c2ncccn2)CC1,25.1,6.0,19.4,12.5,-5.5
CCC(=O)N1CCCc2cc(S(=O)(=O)N3CCN(c4ccccc4F)CC3)ccc21,-9.7,1.0,6.4,65.2*,1.2
COc1ccc2[nH]c3c4c(ccc3c2c1)C(=O)C=CC4=O,25.9,.,81.8*,98.0*,.
CC1(C)Cc2c(c(-c3ccco3)nc3sc4c(NCCCO)ncnc4c23)CO1,1.5,.,1.6,48.6,9.1
CC(C)Nc1ccc(C(CC(N)=O)NC(=O)Cc2cccc3ccccc23)cc1[N+](=O)[O-] (stereo not given),-6.0,.,-11.8,-1.9,-15.3
O=C(COC(=O)c1ccc(Br)o1)Nc1ncc([N+](=O)[O-])s1,.,.,.,.,35.1
Cc1ccc(-c2nc3ccccc3c(=O)o2)cc1,.,.,.,.,-8.3
Cc1nc(NC(=O)c2ccccc2)sc1-c1csc(Nc2ccc(Cl)cc2Cl)n1,76.1*[fluorescence artefact?],-1.0,-24.9,36.4,-20.2
CCN(c1ccc(NC(=O)CCNC(=O)c2ccco2)cc1)C(C)C,-23.4,-5.0,-59.6,75.2*,22.3
